KCNH2 3.1 block: inhibitors of human KCNH2 3.1 potassium channel isoform. U2OS KCNH2 3.1, thallium flux FluxOr; hits give low values. activity change, % (tested at about 1.8 µM). AID 720553. hit rate 0.95% among 340,000;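 active = maximum activity change below -70%; inconclusive = maximum activity change from -70% to -50%; inactive = maximum activity change above -50%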;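 also: thallium influx rate constant from kinetic fluorescence after stimulation buffer; % is scaled to controls: 0 for no effect and ±100 for the full control effect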
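Measured as rate of thallium-driven FluxOr signal in transduced U2OS cells carrying the 3.1 channel, read kinetically for 2 min upon stimulation; values are rate constants scaled to DMSO control wells.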
12-LOX inh: blocks human arachidonate 12S-lipoxygenase. AID 1671190. hit rate 1.1% among 580,000. purified 12hLO, xylenol orange hydroperoxide absorbance. Potency, µM (series often up to 108 µM), inactives show at the top dose activity change, negative = inhibition, most hits filed as inhibitors; also: potency is read from the fitted curve at half-maximal effect; % is scaled to controls: 0 for no effect and ±100 for the full control effect
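Hydroperoxide product was detected by ferrous iron/xylenol orange as the 573 to 405 nm absorbance ratio. Arachidonic acid at 40 uM (final) was turned over for 30 min at room temperature by 150 nM human 12hLO, pH 7.0 Hepes buffer, after 15 min compound preincubation.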
AT treatment: candidate therapy for ataxia-telangiectasia. hit rate 0.19% among 320,000. Potency, µM (top dose mostly 57.5 µM), for the others: at the highest dose activation, usual class: activators. F2112 A-T fibroblasts, KAP-1 phosphorylation AlphaLISA; neocarzinostatin DNA damage 30 min before lysis; also: potency is read from the fitted curve at half-maximal effect; % of control where 0% means no effect; nearly all actives have a fitted effect of over 45% in size
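ATM-like activity read as KAP-1 phosphorylation via AlphaLISA donor/acceptor antibody pairs after lysis and 6 hr at 25C. Cells were ATM-null patient fibroblasts (F2112, hTERT), dosed 60 min, then exposed to the DSB inducer NCS for 30 min.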
hERG WT inh: inhibitors of human wildtype KCNH2 potassium channel; Q12809; U2OS, BacMam KCNH2, thallium flux FluxOr; hits give low values; activity change, % at 1.84 µM; hit rate 0.37% among 340,000; AID 720551;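 active = maximum activity change below -70%; inconclusive = maximum activity change between -70% and -50%; inactive = maximum activity change above -50%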; also: % is scaled to controls: 0 for no effect and ±100 for the full control effect
Target sequence (Q12809 whole entry, looked up): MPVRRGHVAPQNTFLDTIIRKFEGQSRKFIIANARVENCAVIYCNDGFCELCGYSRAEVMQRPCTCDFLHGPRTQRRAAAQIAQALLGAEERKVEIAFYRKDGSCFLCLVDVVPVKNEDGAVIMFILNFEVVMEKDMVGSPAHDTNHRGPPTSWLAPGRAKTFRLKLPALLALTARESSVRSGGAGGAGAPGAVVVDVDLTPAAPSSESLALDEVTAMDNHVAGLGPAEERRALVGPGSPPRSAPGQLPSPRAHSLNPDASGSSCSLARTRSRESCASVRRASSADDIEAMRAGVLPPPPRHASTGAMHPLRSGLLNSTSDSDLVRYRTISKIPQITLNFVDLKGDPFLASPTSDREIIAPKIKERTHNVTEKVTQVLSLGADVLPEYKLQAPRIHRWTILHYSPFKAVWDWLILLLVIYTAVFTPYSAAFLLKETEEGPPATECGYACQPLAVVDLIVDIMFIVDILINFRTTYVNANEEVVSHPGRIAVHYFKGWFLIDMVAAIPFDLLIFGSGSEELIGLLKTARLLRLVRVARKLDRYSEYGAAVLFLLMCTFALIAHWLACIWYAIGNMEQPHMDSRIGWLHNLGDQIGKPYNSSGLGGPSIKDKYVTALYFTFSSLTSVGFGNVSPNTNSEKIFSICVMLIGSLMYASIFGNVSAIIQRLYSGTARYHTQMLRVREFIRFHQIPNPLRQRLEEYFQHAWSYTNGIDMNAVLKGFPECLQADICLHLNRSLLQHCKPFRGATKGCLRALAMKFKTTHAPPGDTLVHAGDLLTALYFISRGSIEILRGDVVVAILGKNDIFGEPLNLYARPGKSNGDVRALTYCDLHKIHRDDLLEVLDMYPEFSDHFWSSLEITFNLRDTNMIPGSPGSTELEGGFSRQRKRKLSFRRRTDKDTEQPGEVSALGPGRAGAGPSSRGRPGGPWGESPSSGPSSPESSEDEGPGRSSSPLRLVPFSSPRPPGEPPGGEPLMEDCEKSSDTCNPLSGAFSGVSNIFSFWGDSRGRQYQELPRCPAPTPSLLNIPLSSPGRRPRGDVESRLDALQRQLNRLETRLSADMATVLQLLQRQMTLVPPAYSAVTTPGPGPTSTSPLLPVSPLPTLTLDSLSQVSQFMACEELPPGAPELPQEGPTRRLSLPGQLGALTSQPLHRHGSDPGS
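U2OS cells transduced with wild-type KCNH2 virus are loaded with FluxOr dye for 45 min, and thallium flux is measured in kinetic reads before and after stimulation buffer. Rate constants are normalized to DMSO controls.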
Active calls of the source: *; ? = inconclusive; . = not tested or not shown. An excerpt weighted towards active compounds, which were near 1.8% of everything screened. Unless noted, calls follow the shape of the dose curve; as a rule, active = well fitted curve in the direction sought with a large enough effect; inconclusive = small, poorly fitted or top-dose-only effect, or another doubt; inactive = no such curve, though single readings can be large; an effect the other way counts as inactive or inconclusive.

SMILES	KCNH2 3.1 block	12-LOX inh	AT treatment	hERG WT inh
CCOc1ccc(NC(=O)CN2CCN(CC(=O)Nc3ccc(F)c(F)c3)CC2)cc1	-92.9*	0.0%	-6.0%	-117.3*
O=S1(=O)CC(N2CCN(CCO)CC2)CN1Cc1cn(Cc2cccc(C(F)(F)F)c2)nn1 (stereo unspecified)	.	25.1µM*	.	.
Cc1cccc(-c2noc(CN(C)C(=O)COc3ccc(Cl)cc3C)n2)c1	.	-10.4%	.	.
Cc1cc(C)c2c(n1)SCC(=O)N2CC(=O)Nc1ccc(C)c(C)c1	-130.2*	?	3.2%	1.8
O=C1N=C(N2CCN(c3ccccc3)CC2)S/C1=C/c1cccs1	-9.1	-8.5%	-11.6%	-7.2
Cc1cc(C)c2c(CN3CCN(C/C=C/c4ccccc4)CC3)cc(=O)oc2c1	-86.8*	-24.7%	-4.0%	-100.7*
CN(CCOc1ccc(Br)cc1)CC(O)COc1ccc(C#N)cc1 (stereo unspecified)	-119.6*	39.2%	2.7%	-113.0*
CCc1ccc(NC(=O)COC(=O)/C(=C/c2ccccc2OC)c2ccccc2)cc1	-24.2	-2.7%	-1.7%	9.8
Cc1ccc(S(=O)(=O)Nc2ccc(S(=O)(=O)Nc3ccccc3)cc2[N+](=O)[O-])cc1	.	25.1µM*	.	.
Cc1cc(C)n(CCCN2CCC(C(=O)Nc3cccc(-c4cccc(F)c4)c3)CC2)n1	-102.1*	0.0%	1.1%	-105.1*
O=C(CC12CC3CC(CC(C3)C1)C2)NCC(=O)OCC(=O)N1CC(=O)Nc2ccccc21	.	-47.8%	.	.
COc1cc2cccc(OC)c(=O)c2c(OC)c1OC	4.3	19.6%	1.9%	-5.7
CCCSc1nc(N2CCOCC2)c2c(c1C#N)CCCC2	-6.3	2.7%	18.5%	4.5
COc1ccnc(-c2nnc3ccc(N4CCc5ccccc5CC4)nn23)c1	.	50.1µM*	.	.
COc1ccc2cc(C3CN(C(=O)c4cccc(CO)c4)CCO3)ccc2c1 (stereo unspecified)	.	30.2%	.	.
CC(C)C(=O)N1CCN(S(=O)(=O)c2ccc3ccccc3c2)CC1	-0.3	-3.0%	-2.6%	11.1
COc1ccc(/C=C2\SC(=O)N=C2N)cc1	-16.1	-12.4%	27.1%	-214.0*
COc1cc(NS(=O)(=O)c2ccc3[nH]c(=O)oc3c2)cc(OC)c1	-71.1*	?	3.0%	19.5
CCc1ccc(CN2CCCC(CNS(=O)(=O)c3ccc(OC)cc3)C2)cc1 (stereo unspecified)	-70.6*	-23.4%	-0.5%	-26.5
Cc1cc(C(=O)NC(=S)Nc2ccccc2N2CCCC2)ccc1[N+](=O)[O-]	16.8	-1.6%	-3.9%	10.2
COc1ccc(-c2cc3ccc(OCC#N)cc3oc2=O)c(OC)c1	.	-0.5%	.	.
COCCNC(=O)c1c[nH]c2ccc(S(=O)(=O)N(C)c3ccc(C)c(C)c3)cc2c1=O	-9.1	-1.9%	7.08µM*	-3.9
CCCCc1ccc(NC(=O)N2CCN(Cc3ccc(Cl)s3)CC2)cc1	.	2.9%	.	.
COc1cc(C#Cc2c(-c3cncn3C)n(C)c3ccc(-c4ccc(OC)nc4)cc23)cc(OC)c1	-0.2	-9.0%	31.6µM*	2.3
COc1ccc(Cc2c(-c3ccc(C)cc3)nc3ccc(Cl)cn23)c(C)c1	.	39.8µM*	.	.
SMILES	KCNH2 3.1 block	12-LOX inh	AT treatment	hERG WT inh
COc1ccc([N+](=O)[O-])cc1NS(=O)(=O)c1ccc(C)cc1	-7.8	7.9%	-18.2%	8.7
Cc1cc(C)c2c(=O)n(CC(=O)Nc3cccc(Cl)c3C)sc2n1	-31.5	0.708µM*	-11.5%	-17.4
N#Cc1ccc(-c2ccco2)nc1SCc1ccccc1	-3.2	3.2%	13.2%	2.9
Cc1cc(C)cc(C(=O)NC2CCN(c3cc(-c4ccc(F)cc4)[nH]n3)C2)c1 (stereo unspecified)	.	36.2%	.	.
CCCCC(=O)N1CCN(c2nc3c(OC)ccc(C)c3s2)CC1	.	-4.8%	.	.
O=C(CCc1nc2ccccc2[nH]1)NC1CCSc2c(F)cccc21 (stereo unspecified)	.	43.5%	.	.
CCCn1c2c(c(=N)c3c1CCC3)CCCC2	-1.3	?	1.8%	7.8
CC(=O)Nc1cc(-c2ccccc2N(C)C)cn2c(-c3cccc(C(F)(F)F)c3)cnc12	.	8.91µM*	.	.
O=C(CSc1nnc(-c2ccc(F)cc2)n1CC1CCCO1)Nc1ccc2c(c1)CCC2 (stereo unspecified)	.	12.2%	.	.
CCOc1ccc(C(Nc2cccnc2)c2cc(Cl)c3cccnc3c2O)cc1 (stereo unspecified)	-2.2	10µM*	-1.3%	13.5

From PubChem BioAssay
